Results taken from the supplement of paper PMC10681739.

Tests used:
ETS1 [1] = target: T1, ETS1 (UniProt P14921); assay: ETS1 binding intensity (PBM fluorescence), ETS1 alone (arbitrary fluorescence units); higher = stronger binding; settings: ETS1 concentration 1 nM; RUNX1 concentration 0 nM
T1 sequence: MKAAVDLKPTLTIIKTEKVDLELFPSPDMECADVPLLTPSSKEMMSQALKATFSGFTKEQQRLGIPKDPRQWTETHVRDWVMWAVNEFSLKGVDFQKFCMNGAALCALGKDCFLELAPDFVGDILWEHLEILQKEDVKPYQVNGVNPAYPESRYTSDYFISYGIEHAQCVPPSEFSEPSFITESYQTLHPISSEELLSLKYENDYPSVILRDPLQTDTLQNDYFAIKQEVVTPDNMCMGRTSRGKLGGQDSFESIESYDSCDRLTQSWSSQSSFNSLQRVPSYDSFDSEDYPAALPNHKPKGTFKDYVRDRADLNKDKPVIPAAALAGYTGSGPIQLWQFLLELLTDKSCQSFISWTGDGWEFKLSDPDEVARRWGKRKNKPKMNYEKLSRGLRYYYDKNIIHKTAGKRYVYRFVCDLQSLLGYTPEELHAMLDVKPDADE

RUNX1 [2] = target: RUNX1 (UniProt Q01196); assay: RUNX1 binding intensity (PBM fluorescence), RUNX1 alone (arbitrary fluorescence units); higher = stronger binding; settings: RUNX1 concentration 2 nM; ETS1 concentration 0 nM
Method: (§1)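 Cooperative gcPBM on 36-bp genomic probes with neighbouring ETS1 and RUNX1 sites. Recombinant human RUNX1 (2 nM) was incubated alone or with ETS1 (25 nM) and detected with anti-RUNX1 antibody plus Alexa488 secondary. Values are medians over 4 replicate spots; the RUNX1+ETS1 data were normalised to the RUNX1-only data. The probes sit in constant array flanks that are not printed.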

ETS1 [3] = target: T1, ETS1; assay: ETS1 binding intensity (PBM fluorescence) in presence of RUNX1, normalised to ETS1-only experiment (arbitrary fluorescence units); higher = stronger binding; settings: ETS1 concentration 1 nM; RUNX1 concentration 25 nM
RUNX1 [4] = target: RUNX1 (UniProt Q01196); assay: RUNX1 binding intensity (PBM fluorescence) in presence of ETS1, normalised to RUNX1-only experiment (arbitrary fluorescence units); higher = stronger binding; settings: RUNX1 concentration 2 nM; ETS1 concentration 25 nM
Method: as §1
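For RUNX1 binding intensity (PBM fluorescence) in presence of ETS1, normalised to RUNX1-only experiment in this document: Full-length recombinant human ETS1 or RUNX1 bound to double-stranded 36-bp genomic probes on microarrays, detected by protein-specific primary antibody and Alexa488 secondary, spot fluorescence as median of four replicate spots.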
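For RUNX1 binding intensity (PBM fluorescence), RUNX1 alone in this document: Full-length recombinant human RUNX1 bound to double-stranded 36-bp genomic probes on a high-density microarray, scored as Alexa488 fluorescence per spot via anti-RUNX1 antibody, median of four replicate spots.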

RUNX1, sequence (Q01196 whole entry): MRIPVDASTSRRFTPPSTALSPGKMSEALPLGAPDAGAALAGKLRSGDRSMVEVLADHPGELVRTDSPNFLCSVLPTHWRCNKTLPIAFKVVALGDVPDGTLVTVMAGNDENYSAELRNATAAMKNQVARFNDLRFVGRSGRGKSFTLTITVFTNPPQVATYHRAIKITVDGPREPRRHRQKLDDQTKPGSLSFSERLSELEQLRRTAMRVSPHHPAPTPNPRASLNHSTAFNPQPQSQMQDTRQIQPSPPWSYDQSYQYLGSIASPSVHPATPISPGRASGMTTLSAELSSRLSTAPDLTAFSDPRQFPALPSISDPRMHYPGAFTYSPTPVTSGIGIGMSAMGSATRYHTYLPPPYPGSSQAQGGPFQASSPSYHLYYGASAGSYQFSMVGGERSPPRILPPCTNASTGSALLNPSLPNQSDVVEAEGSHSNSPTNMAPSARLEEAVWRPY

| Sequence | ETS1 binding intensity (ETS1 [1]) | RUNX1 binding intensity (RUNX1 [2]) | ETS1 binding intensity (ETS1 [3]) | RUNX1 binding intensity (RUNX1 [4]) |
| --- | --- | --- | --- | --- |
| ATGTTAACATCCTGCCATGAAAACCGCAAGAAGGGC | 680 | 19000 | 3730 | 26000 |
| GTCACCATTTCCGGGCCTCCGCGGTGTCCCCACCCC | 2560 | 1040 | 2870 | 2900 |
| GTGGCTATGGGAAGTGGGGTGCGGTTTCTGCCGGGG | 554 | 1340 | 3070 | 1670 |
| AACCTGCAGACTTCCTGCCATGTGACCACAGGGTCT | 901 | 915 | 3140 | 2160 |
| GATCTTCCTGCAACCCCCCGAGACAACCACCGAACA | 854 | 1090 | 887 | 1400 |
| ATCTCCACATCCTCCCCATCGACCGCATGGTTTACC | 439 | 1970 | 653 | 3450 |
| CCTCACCCAGGAAGTGGCTGCGGCTGTCTCAGGGTT | 2450 | 770 | 3340 | 1440 |
| TGAGAAAACAGGAAGCGCCCAGTCACCACAGAAAGC | 2910 | 765 | 5290 | 1330 |
| AATAAAGCTACAGACTTCCGCCCACAGGTCGCCGCT | 1020 | 789 | 1280 | 1360 |
| TCCTTTTCCGGTGGCGGCGCCGCGCGGTGAGGTTGT | 754 | 731 | 615 | 1880 |
| CCCTCCTCTTTCGTTTCCTAACCGCAAATTCCATCA | 487 | 58200 | 1720 | 53700 |
| GAAGAGGGTGGAGAAGGAAGTGGTCACACCACTTGC | 1140 | 675 | 2380 | 929 |
| CGATTCCGGAGACAGGCCCCACCGTGCGGTAAACTG | 550 | 835 | 810 | 931 |
| ATGTCTTCCTGTACAGGAACTGGGTCCCAGCCGCAG | 4120 | 745 | 4430 | 1510 |
| TTTCGAGAAAACCGGAAGTGCGTGGTCACGCCCCGC | 29400 | 733 | 38100 | 1670 |
| GAGGAGATTTCCGGCCCCCATCCCCGCAGCGACCTT | 1690 | 762 | 1990 | 1820 |
| GACTTCCTGTTGAAGATTGGCCTCTGCGGTACCACG | 951 | 2700 | 2350 | 9740 |
| GCTCATTTATGCATCCTGTGGTCTGTGTGTGTTTCG | 569 | 984 | 831 | 1390 |
